# This excerpt belongs to a sample that is enriched for the strongest signals.
# Assays:
# Experiment in all cases: glycan array binding signal (z-score within array); higher = stronger binding
# Settings in all cases: glycan notation: IUPAC condensed, linker removed
# [1] = system: Neu5Ac(a2-8)Neu5Ac(a2-3)Gal(b1-4)Glc
# Method in brief: (§1)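 The binding signal is a Z-score computed within each array. Data were drawn from 3228 arrays in the Consortium for Functional Glycomics database, restricted to those with a known protein sequence. Scores were averaged over arrays of the same protein sequence at different concentrations or buffers, and over linkers, and negative values can be taken as non-binding.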
# [2] = system: Neu5Ac(a2-8)Neu5Ac(a2-8)Neu5Ac(a2-3)[GalNAc(b1-4)]Gal(b1-4)Glc
# Method in brief: as §1
# [3] = system: Neu5Gc(a2-3)Gal(b1-3)[Fuc(a1-4)]GlcNAc
# Method in brief: as §1
# [4] = system: Neu5Ac(a2-8)Neu5Ac(a2-3)[Gal(b1-3)GalNAc(b1-4)]Gal(b1-4)Glc
# Method in brief: as §1
# [5] = system: Neu5Gc(a2-3)Gal(b1-3)GlcNAc
# Method in brief: as §1
# [6] = system: Neu5Ac(a2-8)Neu5Ac(a2-8)Neu5Ac(a2-8)Neu5Ac(a2-8)Neu5Ac(a2-8)Neu5Ac(a2-8)Neu5Ac(a2-8)Neu5Ac
# Method in brief: as §1
# [7] = system: Neu5Ac9Ac(a2-6)Gal(b1-4)GlcNAc
# Method in brief: as §1
# [8] = system: Neu5Gc(a2-3)Gal(b1-4)GlcNAc
# Method in brief: as §1
substance,measurement,setting,value
Actinohivin (Actinomycete K97),glycan array binding signal (z-score),[1],-0.163
same,glycan array binding signal (z-score),[2],-0.14
same,glycan array binding signal (z-score),[3],-0.168
AgI/II Vhelical-GFP (Streptococcus mutans),glycan array binding signal (z-score),[4],0.136
same,glycan array binding signal (z-score),[5],0.551
"SiiE (Salmonella typhimurium), A0A0H3NVH0",glycan array binding signal (z-score),[2],-0.437
"MIC3-MAR5 (Eimeria tenella), B6VCV4",glycan array binding signal (z-score),[6],-0.75
"MIC3-MAR1b (Eimeria tenella), B6VCV4",glycan array binding signal (z-score),[6],-0.531
"GspB (Streptococcus gordonii), Q939N5",glycan array binding signal (z-score),[7],2.97
LcI (Legionella pneumophila),glycan array binding signal (z-score),[7],0.198
"SpGH101 (Streptococcus pneumoniae), Q8DR60",glycan array binding signal (z-score),[8],-0.177
AgI/IIC123-GFP (Streptococcus mutans),glycan array binding signal (z-score),[8],-0.472

# Source: the supplement of paper PMC8728848
